A short description of assay [1]: AP1 Signaling Pathway (AID 357; active = well fitted curve in either direction with a large enough effect, not every such curve was filed as active;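 also: ME-180 reporter cells stimulated with EGF at its EC50 level; % is scaled to controls: 0 for no effect and ±100 for the full control effect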). Particulars: ME-180 AP-1-bla reporter, EGF-induced, beta-lactamase ratio, 5 h; at 7.69 µM (top of the series) unless noted. The method, boiled down:
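In this screen, ME-180 cells in Opti-MEM with 0.5% dialyzed FBS received EC50 EGF and compound titrations for 5 h. AP-1 reporter beta-lactamase was detected via CCF4 ratio, giving AC50 for positive and negative modulators.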

Assay [2] addresses Cytochrome P450 1A2 (Homo sapiens) (UniProt P05177). Put plainly: p450-cyp1a2 (AID 410; calls by dose curve;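 also: -100% = full effect of reference inhibitor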). The method, boiled down: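 Read-out is luminescence from luciferin produced by CYP1A2 demethylation of Luciferin-ME (100uM, at Km). Detection reagent stopped the 60 min NADPH-dependent reaction; signals were normalized to 57 uM furafylline.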
Assay [3] can be described thus: NFAT Signaling Pathway (AID 444; active = well fitted curve in either direction with a large enough effect, not every such curve was filed as active;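 also: carbachol stimulus at about its EC50 of 1 µM final; % is scaled to controls: 0 for no effect and ±100 for the full control effect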). Particulars: Jurkat NFAT-bla M1, carbachol, beta-lactamase ratio, 5 h; at 7.69 µM (top of the series) unless noted. The method, boiled down:
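Read-out: CCF4 FRET ratio (460 nm/530 nm) after 1 h RT dye loading, used for %activity and AC50 from titration series. Cells: Jurkat NFAT-β-lactamase/M1 line, treated with compound plus 1 uM carbachol for 5 h, 37 °C.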

Assay [4] is described as follows: Stat Signaling Pathway (AID 446; active = well fitted curve in either direction with a large enough effect, not every such curve was filed as active;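 also: ME-180 cervical cancer cells given 40 pM IL-6 alongside compound; SIE-controlled beta-lactamase reporter measured as 460/530 nm FRET emission ratio; % is scaled to controls: 0 for no effect and ±100 for the full control effect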). Particulars: ME-180 (cervical carcinoma) SIE beta-lactamase reporter, IL-6 stimulated, 5 h; at 7.69 µM (top of the series) unless noted. The method, boiled down: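 Overnight-plated ME-180 cells bearing a STAT Inducible Element beta-lactamase reporter; 5 h co-exposure to compound and 40 pM IL-6; values normalized to 300 pM IL-6 and 125 nM JAK inhibitor controls.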

In assay [5] the target is Glucocorticoid receptor (Homo sapiens) (UniProt P04150). Description: GR-GFP Redistribution (AID 450;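 active = compounds whose dose series gives a full or clear partial fitted curve of increased nuclear translocation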; also: potency is read from the fitted curve at half-maximal effect). Particulars: U2OS GR-GFP nuclear translocation, laser cytometry, 2 h.
Chain of Glucocorticoid receptor (Homo sapiens) (P04150 whole entry, looked up, the tested form may be a part): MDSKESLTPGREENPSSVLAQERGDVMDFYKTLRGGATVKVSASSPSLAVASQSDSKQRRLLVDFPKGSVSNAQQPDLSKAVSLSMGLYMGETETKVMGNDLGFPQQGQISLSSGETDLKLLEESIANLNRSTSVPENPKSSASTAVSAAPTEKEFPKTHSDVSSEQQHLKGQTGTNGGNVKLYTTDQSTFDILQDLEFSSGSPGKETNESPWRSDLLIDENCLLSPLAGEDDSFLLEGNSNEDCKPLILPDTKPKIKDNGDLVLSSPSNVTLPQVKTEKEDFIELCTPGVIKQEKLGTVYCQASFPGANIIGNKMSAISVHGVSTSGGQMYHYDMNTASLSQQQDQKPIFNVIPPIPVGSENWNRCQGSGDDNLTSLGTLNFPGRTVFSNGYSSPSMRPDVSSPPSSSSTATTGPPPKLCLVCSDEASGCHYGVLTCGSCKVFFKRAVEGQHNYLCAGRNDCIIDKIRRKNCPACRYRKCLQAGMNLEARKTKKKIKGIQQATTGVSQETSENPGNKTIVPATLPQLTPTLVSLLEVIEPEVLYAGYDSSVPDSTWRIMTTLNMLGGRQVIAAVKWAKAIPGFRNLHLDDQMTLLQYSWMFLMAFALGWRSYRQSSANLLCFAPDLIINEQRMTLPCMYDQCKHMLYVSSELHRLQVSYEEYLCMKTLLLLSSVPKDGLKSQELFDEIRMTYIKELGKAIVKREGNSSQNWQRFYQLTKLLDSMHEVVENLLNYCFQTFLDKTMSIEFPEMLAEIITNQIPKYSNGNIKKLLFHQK
Assay [6] has the same target. Description: GR-EFC Redistribution (AID 451; calls by dose curve; also: potency is read from the fitted curve at half-maximal effect). As to conditions: CHO-K1 GR-EFC translocation, beta-gal luminescence, 2 h. The method, boiled down: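 Translocation of GR-ED fusion to nuclear EA restores b-gal, read by luminescence after 1 h room-temperature detection. Engineered CHO-K1 biosensor cells, 1,000/well, exposed 2 h at 37 C to titrations up to 46 uM final.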

The target in assay [7] is 3',5'-cyclic-AMP phosphodiesterase 4B (Homo sapiens) (UniProt Q07343). Description: qHTS Assay for Inhibitors of PDE-IV (AID 607; active = well fitted activation curve with a large enough effect in the main read-out, with a control signal flat, not every such curve was filed as active; also: % of control where 0% means no effect). The method, boiled down:
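Live HEK293 cells with a modified cyclic nucleotide-gated (CNG) channel report intracellular cAMP via membrane-potential dye fluorescence (ex 535/em 590 nm). Endogenous PDE-IV was targeted. Compounds were tested at up to 22.9 uM final; RO 20-1724 100 uM served as control.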
On the technique in general: qHTS replaces the single test concentration by a dilution series.

The target in assay [8] is Cytochrome P450 2C9 (Homo sapiens) (UniProt P11712). Put plainly: qHTS Assay for Inhibitors and Substrates of Cytochrome P450 2C9 (AID 883). Also: % is scaled to controls: 0 for no effect and ±100 for the full control effect; nearly all actives have a fitted effect of over 60% in size. The method, boiled down: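 Luminescent read-out of deoxyluciferin hydroxylation, normalized to 57uM sulphaphenazole (AC100). Reaction: 10nM enzyme, 100uM Luciferin-H (equal to KM), 25mM KPO4, 10 min compound preincubation, then 60 min with NADPH regeneration, both at 37C.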
Chain of Cytochrome P450 2C9 (Homo sapiens) (P11712 whole entry, looked up): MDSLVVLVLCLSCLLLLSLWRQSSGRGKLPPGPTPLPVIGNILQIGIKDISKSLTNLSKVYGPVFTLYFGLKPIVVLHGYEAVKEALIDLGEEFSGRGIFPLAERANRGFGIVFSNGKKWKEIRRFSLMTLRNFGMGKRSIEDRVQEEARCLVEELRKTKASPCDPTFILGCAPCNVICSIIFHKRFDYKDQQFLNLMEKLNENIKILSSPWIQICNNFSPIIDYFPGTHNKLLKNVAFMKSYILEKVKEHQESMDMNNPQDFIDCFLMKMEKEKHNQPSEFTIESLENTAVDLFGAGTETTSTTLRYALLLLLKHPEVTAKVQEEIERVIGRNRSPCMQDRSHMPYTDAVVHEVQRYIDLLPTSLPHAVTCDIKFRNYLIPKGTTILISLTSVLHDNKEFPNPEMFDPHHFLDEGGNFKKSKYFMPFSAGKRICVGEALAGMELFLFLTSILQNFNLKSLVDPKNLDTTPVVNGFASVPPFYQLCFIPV

Assay [9] has as its target Cytochrome P450 2D6 (Homo sapiens) (UniProt P10635). Description: qHTS Assay for Inhibitors and Substrates of Cytochrome P450 2D6 (AID 891).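 Also: luciferin methyl ether substrate demethylated by CYP2D6 with NADPH regeneration; % is scaled to controls: 0 for no effect and ±100 for the full control effect; nearly all actives have a fitted effect of over 60% in size.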 The method, boiled down: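 Luminescent read-out of luciferin formed by 5 nM human CYP2D6 demethylating 30 uM Luciferin-ME EGE (Km level) over 60 min at room temperature after NADPH regeneration addition. Data normalized to full inhibition by 1.43 uM quinidine.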

For assay [10], the target named is Cytochrome P450 2C19 (Homo sapiens) (UniProt P33261). Put plainly: qHTS Assay for Inhibitors and Substrates of Cytochrome P450 2C19 (AID 899). Also: % is scaled to controls: 0 for no effect and ±100 for the full control effect; nearly all actives have a fitted effect of over 60% in size. The method, boiled down: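 Luminescence readout of luciferin formed from 10uM Luciferin-H EGE (KM level) by 5 nM CYP2C19 in 50mM KPO4. 60 min NADPH-driven reaction at 37C after 10 min compound preincubation; data scaled to 57uM ketoconazole inhibition.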

The target in assay [11] is Mitogen-activated protein kinase 10 (Mus musculus) (UniProt Q61831). Description: JNK3 AlphaScreen Assay (AID 530; active = well fitted curve in either direction with a large enough effect, not every such curve was filed as active;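 also: kinase came from lysate of stimulated human HepG2 cells; signal reports phosphorylation of biotinylated GST-cJun 1-79 at Ser73 with 10 µM ATP; % is scaled to controls: 0 for no effect and ±100 for the full control effect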). The method, boiled down: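 Kinase buffer: 20 mM Tris-HCl pH 7.6, 10 mM MgCl2, 1 mM DTT, 0.1 mM Na3VO4, 0.01% Tween-20; ATP 10 uM. Substrate biotin-GST-cJun(1-79), enzyme from activated HepG2 lysates. Detection by Ser73 phospho-antibody AlphaScreen.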
For orientation: Bead proximity is the source of the signal in Alpha formats.

In assay [12] the target is Muscarinic acetylcholine receptor M1 (Rattus norvegicus) (UniProt P08482). Put plainly: qHTS Assay for Antagonists of Acetylcholine Muscarinic M1 Receptor: Measurement of IP-One Response (AID 944). Also: nearly all actives have a fitted effect of over 75% in size. The method, boiled down: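 Antagonism was measured as loss of carbachol-driven (EC80) IP1 accumulation in CHO cells carrying rat M1, using a homogeneous IP-One TR-FRET kit read at 620 and 665 nm.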
Chain of Muscarinic acetylcholine receptor M1 (Rattus norvegicus) (P08482 whole entry, looked up): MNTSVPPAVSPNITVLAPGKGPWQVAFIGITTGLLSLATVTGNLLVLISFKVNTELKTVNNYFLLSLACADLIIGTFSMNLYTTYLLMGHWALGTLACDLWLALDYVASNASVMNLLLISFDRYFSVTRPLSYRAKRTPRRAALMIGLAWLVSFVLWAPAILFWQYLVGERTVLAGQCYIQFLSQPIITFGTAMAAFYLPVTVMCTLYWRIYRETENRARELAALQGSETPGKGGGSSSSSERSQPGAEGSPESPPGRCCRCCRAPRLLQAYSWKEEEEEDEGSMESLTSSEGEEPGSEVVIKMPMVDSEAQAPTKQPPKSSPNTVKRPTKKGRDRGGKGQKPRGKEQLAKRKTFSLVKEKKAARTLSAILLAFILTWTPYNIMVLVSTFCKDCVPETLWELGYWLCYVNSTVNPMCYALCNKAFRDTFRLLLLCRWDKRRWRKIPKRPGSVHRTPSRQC

Assay [13] deals with Pyruvate kinase (Leishmania mexicana) (UniProt Q27686). Put plainly: qHTS Validation Assay for Inhibitors of Leishmania Mexicana Pyruvate Kinase (AID 945).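 Also: 0% = DMSO only neutral control wells.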 The method, boiled down: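 The enzyme is a highly purified E451W mutant of LmPYK used at 0.2 nM. It converts 0.5 mM PEP and 0.1 mM ADP over 1 h at room temperature; product ATP is quantified by luciferase luminescence relative to DMSO controls.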
Chain of Pyruvate kinase (Leishmania mexicana) (Q27686 2-499 E452W): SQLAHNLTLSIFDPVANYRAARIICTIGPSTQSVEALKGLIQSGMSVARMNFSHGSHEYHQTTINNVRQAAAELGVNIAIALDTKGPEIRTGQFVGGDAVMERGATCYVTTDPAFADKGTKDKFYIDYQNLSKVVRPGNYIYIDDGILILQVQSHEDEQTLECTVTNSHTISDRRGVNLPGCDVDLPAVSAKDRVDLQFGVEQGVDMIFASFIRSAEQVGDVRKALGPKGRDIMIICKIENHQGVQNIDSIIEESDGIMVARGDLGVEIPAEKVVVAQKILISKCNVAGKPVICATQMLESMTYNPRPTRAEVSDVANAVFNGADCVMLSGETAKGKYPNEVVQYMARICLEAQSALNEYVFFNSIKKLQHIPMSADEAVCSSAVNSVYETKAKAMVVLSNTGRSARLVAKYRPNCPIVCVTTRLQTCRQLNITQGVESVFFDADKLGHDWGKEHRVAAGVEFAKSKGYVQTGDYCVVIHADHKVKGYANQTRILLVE

Assay [14] has as its target Pyruvate kinase PKM (Homo sapiens) (UniProt P14618). Put plainly: qHTS Assay for Activators of Human Muscle Pyruvate Kinase (AID 954; active = well fitted curve in the direction sought with a large enough effect, not every such curve was filed as active;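 also: 0% = uninhibited enzyme and -100% = no enzyme or full thiadiazolimine inhibition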). The method, boiled down:
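Screening used highly purified human pyruvate kinase M2 under submaximal activity, with PEP at its Km and ADP below Km. After an hour at room temperature, ATP was read by luciferase luminescence.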

For assay [15], the target named is Alpha-galactosidase A (Homo sapiens) (UniProt P06280). Put plainly: Counterscreen for Glucocerebrosidase Inhibitors: qHTS Assay for Human alpha-Galactosidase at pH 4.5 (AID 992). Also: 0% is about no effect. The method, boiled down: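 Each compound is preincubated briefly with 2 nM enzyme before substrate addition (80 uM); plates then sit 20 min at ambient temperature, are quenched with 1M NaOH/1M glycine, and read fluorometrically.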
Chain of Alpha-galactosidase A (Homo sapiens) (P06280 whole entry, looked up): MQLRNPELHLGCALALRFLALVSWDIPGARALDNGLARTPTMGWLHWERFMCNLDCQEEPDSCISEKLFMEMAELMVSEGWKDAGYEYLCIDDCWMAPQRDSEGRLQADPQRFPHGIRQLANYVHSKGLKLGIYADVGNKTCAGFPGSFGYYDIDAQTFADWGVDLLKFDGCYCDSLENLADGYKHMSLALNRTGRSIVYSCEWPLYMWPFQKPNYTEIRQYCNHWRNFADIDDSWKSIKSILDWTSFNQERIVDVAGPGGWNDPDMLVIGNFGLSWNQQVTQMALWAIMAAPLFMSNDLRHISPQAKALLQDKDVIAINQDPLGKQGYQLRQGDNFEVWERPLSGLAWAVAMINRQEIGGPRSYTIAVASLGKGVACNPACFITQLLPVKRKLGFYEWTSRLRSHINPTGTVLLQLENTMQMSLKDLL

In assay [16] the target is alpha-glucosidase (Oryza sativa, rice) (UniProt Q653V4). Put plainly: Counterscreen for Glucocerebrosidase Inhibitors: qHTS Assay for Rice alpha-Glucosidase at pH 5.0 (AID 997).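 Also: 0% = full activity with enzyme and -100% = basal without enzyme.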 The method, boiled down: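 Endpoint fluorogenic assay at pH 5.0: compounds (0.7 nM to 77 uM) titrated against 4 nM rice enzyme and 400 uM 4-MU-alpha-glucoside for 20 min at room temperature; NaOH/glycine stop, read ex 365/em 440 nm, Hill-fitted AC50.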

Assay [17] addresses Guanine nucleotide-binding protein G(i) subunit alpha-1 (Homo sapiens) (UniProt P63096). Put plainly: qHTS Assay for Inhibitors of RGS12 GoLoco Motif Activity (Green Fluorophore) (AID 879).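 Also: 0% = labeled peptide with Gαi1 and full inhibition = labeled peptide alone without protein; negative values mean loss of peptide binding seen as reduced polarization.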 The method, boiled down: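 A drop in FITC polarization marked displacement of the FITC-tagged RGS12 GoLoco peptide (10 nM) from Gαi1 (50 nM). Compounds were incubated 10 min at room temperature in Tris pH 7.5 buffer containing 150 mM NaCl, 0.1 mM GDP and 0.05% NP40; unlabeled peptide titration served as control.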

A short description of assay [18]: qHTS Assay for Identification of Small Molecule Antagonists for NFkB Signaling Pathway (AID 895; active = well fitted inhibition curve with a large enough effect in the signal ratio, with a control signal flat, not every such curve was filed as active; the % refers to the signal ratio; also: % is scaled to controls: 0 for no effect and ±100 for the full control effect). The method, boiled down: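 Beta-lactamase reporter read-out (460 and 530 nm emission ratio, 405 nm excitation, 2 hrs substrate loading RT) after 5 hr stimulation with 10 pM TNF alpha in compound-treated NFkB-bla ME-180 cells in low-serum medium.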
Assay [19] can be described thus: qHTS Assay for Identification of Small Molecule Agonists for Thrombopoietin (TPO) Signaling Pathway (AID 917). Also: % is scaled to controls: 0 for no effect and ±100 for the full control effect. The method, boiled down: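 Quantitative HTS for pathway activators: compounds were pin-transferred onto IL-3-starved Ba/F3 cells expressing human TPO receptor, TPO was added at its EC50 (26 pM final), and after 24 hrs at 37 C reporter luciferase was measured.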

Assay [20] addresses Muscarinic acetylcholine receptor M1 (Rattus norvegicus) (UniProt P08482). Put plainly: qHTS Assay for Antagonists of Acetylcholine Muscarinic M1 Receptor: Kinetic Measurement of Intracellular Calcium Response (AID 943).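 Also: Fluo-4 calcium signal as peak divided by basal fluorescence over 4 min; nearly all actives have a fitted effect of over 75% in size.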 The method, boiled down: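 Quantitative HTS in CHO-M1 (rat receptor) cells: 10 min compound exposure ahead of 100 nM carbachol, Fluo-4 fluorescence followed 4 min, value expressed as peak-to-basal ratio.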

Values without a mark were called inactive. Records with an inconclusive call do not appear. Active and inactive are the calls of the source. Unless noted, calls follow the shape of the dose curve; as a rule, active = well fitted curve in the direction sought with a large enough effect; inconclusive = small, poorly fitted or top-dose-only effect, or another doubt; inactive = no such curve, though single readings can be large; an effect the other way counts as inactive or inconclusive.

Chain of 3',5'-cyclic-AMP phosphodiesterase 4B (Homo sapiens) (Q07343 whole entry, looked up): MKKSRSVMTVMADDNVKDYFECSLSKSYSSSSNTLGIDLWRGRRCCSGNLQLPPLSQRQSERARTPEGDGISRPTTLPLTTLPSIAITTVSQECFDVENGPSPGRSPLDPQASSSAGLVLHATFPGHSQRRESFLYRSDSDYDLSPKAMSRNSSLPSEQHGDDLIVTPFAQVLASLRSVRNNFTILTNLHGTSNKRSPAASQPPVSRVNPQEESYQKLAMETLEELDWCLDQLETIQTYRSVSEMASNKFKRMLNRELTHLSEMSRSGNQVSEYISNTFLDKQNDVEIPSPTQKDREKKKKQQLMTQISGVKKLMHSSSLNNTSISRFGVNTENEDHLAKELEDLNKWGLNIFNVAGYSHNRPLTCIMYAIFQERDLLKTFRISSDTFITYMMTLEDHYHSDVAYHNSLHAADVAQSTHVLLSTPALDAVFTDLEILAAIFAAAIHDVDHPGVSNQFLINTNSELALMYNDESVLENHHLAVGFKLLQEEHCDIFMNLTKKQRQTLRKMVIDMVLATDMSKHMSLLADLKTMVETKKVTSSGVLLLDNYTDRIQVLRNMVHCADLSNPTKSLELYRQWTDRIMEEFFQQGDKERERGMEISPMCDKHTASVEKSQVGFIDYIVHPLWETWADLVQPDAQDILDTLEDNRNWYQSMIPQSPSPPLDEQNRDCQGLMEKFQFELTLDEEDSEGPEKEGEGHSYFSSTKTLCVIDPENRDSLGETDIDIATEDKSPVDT
Chain of Pyruvate kinase PKM (Homo sapiens) (P14618 whole entry, looked up): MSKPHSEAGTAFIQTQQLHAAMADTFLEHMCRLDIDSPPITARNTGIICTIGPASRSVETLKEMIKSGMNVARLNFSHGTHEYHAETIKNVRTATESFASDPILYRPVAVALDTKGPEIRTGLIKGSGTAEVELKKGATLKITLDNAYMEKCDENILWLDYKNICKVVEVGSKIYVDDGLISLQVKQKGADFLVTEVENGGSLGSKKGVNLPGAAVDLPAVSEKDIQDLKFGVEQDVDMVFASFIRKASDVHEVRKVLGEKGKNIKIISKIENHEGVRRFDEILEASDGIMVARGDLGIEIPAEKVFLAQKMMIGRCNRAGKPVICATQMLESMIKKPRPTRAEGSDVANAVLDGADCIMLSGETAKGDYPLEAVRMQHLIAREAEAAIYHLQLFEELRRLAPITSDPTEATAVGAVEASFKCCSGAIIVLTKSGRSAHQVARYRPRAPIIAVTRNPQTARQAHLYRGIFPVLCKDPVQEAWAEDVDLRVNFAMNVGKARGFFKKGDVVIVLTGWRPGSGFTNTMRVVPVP
Chain of Cytochrome P450 2D6 (Homo sapiens) (P10635 whole entry, looked up): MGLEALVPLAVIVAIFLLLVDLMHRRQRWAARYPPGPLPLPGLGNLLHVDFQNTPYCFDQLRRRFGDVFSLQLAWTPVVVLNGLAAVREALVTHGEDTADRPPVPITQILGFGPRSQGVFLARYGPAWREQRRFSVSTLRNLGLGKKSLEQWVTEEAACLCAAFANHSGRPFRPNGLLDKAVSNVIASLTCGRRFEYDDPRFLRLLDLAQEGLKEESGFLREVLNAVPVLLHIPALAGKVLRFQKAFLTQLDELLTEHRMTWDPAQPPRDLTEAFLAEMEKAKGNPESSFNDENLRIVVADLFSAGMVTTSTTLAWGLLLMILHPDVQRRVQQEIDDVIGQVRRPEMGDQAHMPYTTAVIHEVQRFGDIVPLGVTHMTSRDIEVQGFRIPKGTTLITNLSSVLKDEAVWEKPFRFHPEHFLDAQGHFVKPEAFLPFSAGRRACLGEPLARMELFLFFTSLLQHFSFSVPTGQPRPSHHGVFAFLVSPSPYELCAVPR
Chain of Cytochrome P450 1A2 (Homo sapiens) (P05177 whole entry, looked up): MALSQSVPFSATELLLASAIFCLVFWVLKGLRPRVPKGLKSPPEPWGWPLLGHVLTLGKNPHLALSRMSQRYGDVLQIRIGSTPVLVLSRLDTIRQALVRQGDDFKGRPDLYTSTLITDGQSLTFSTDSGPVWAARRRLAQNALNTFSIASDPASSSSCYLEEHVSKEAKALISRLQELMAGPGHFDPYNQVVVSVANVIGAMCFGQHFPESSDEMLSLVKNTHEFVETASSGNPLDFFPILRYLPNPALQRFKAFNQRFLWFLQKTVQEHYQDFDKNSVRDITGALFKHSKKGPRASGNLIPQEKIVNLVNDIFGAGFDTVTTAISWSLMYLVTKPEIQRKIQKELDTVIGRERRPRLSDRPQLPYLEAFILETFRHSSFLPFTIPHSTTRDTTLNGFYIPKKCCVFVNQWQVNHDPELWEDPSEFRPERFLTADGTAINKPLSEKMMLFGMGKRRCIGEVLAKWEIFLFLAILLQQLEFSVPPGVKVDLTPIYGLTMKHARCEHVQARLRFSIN

For the molecule `NC(N)=NCCSSCCN=C(N)N`, the activity change, negative = inhibition in [1] is -8.04% [at 38 µM]; in assay [3], -8.54% [at 38 µM]. For the same molecule, the Potency entry in [2], in [7], in assay [8], in assay [9] and in [10] was “inactive” in each case. In addition, the activity, negative = inhibition in assay [4] was -24.3% [at 38 µM]. Also, the Potency in assay [5] and in assay [6] was > 46 µM each time.

With `C[C@]12C=CC(=O)C=C1CC[C@@H]1[C@H]3C[C@@H](O)[C@](O)(C(=O)CO)[C@]3(C)C[C@H](O)[C@]12F`, the activity change, negative = inhibition is -12.2% [at 38 µM] in assay [1] and -3.19% [at 38 µM] in assay [3]. The Potency result in assay [2], in assay [11], in assay [7] and in assay [9] was “inactive” in each case. In [4], the activity, negative = inhibition was -15.9% [at 38 µM]. Also, in assay [5], the Potency was 0.223 µM (active).

For `CC[C@@H]1CN2CCc3cc(OC)c(OC)cc3[C@H]2C[C@@H]1C[C@@H]1NCCc2cc(OC)c(OC)cc21`, the values for the activity change, negative = inhibition in [1] and in [3] were -110% [at 38 µM] (active) and -112% [at 38 µM] (active), respectively. Moreover, the Potency result in assay [2], in assay [12] and in assay [16] was “inactive” in each case. For the same molecule, the activity, negative = inhibition in assay [4] was -52.6% [at 38 µM] (active). The Potency in [5] and in assay [6] was > 46 µM in each case. Also, the call in assay [13], in [14] and in [15] was inactive.

Consider `OC[C@@H]1O[C@@H](n2cnc3c(N[C@@H]4C[C@@H]5CC[C@H]4C5)ncnc32)[C@@H](O)[C@H]1O`, for which the figures for the activity change, negative = inhibition in assay [1] and in assay [3] were -1.94% [at 38 µM] and 8.03% [at 38 µM], respectively. For the same molecule, the Potency entry in [2], in assay [7], in assay [18], in assay [20], in assay [12] and in [16] was “inactive” throughout. In assay [4], the activity, negative = inhibition was 24.8% [at 38 µM]. Besides, the Potency in [5] and in assay [6] was > 46 µM each time. The result in [17], in assay [19], in [13], in assay [14] and in [15] was inactive.

Turning to `COc1cc([C@H](O)C(=O)O)ccc1O`, the figures for the activity change, negative = inhibition in assay [1] and in assay [3] were 5.25% [at 38 µM] and -1.26% [at 38 µM], respectively. The Potency entry in assay [2], in [7], in assay [20], in [12] and in assay [16] was “inactive” throughout. Also, the activity, negative = inhibition in assay [4] was 4.86% [at 38 µM]. For the same molecule, the Potency in assay [5] and in assay [6] was > 46 µM each time. Moreover, the result in assay [19], in assay [13], in assay [14] and in assay [15] was inactive.

`C[C@@]12CCC(=O)C=C1CC[C@H]1[C@H]3CC[C@](O)(C(=O)CO)[C@]3(C)CC[C@@H]12`: the activity change, negative = inhibition was 16% [at 38 µM] in assay [1] and -2.8% [at 38 µM] in assay [3]. Moreover, the Potency result in assay [2], in assay [11], in assay [7], in assay [8] and in [9] was “inactive” throughout. In addition, the activity, negative = inhibition in assay [4] is -40.3% [at 38 µM]. Further, in [5], the Potency is 0.114 µM (active).

The values are drawn from PubChem BioAssay (NCATS).
